Assay results as given in the supplement of paper PMC11732987, “Enantioselective OTUD7B fragment discovery through chemoproteomics screening and high-throughput optimisation” (Communications Chemistry, 2025).

Key:
Test in all cases: log2 ratio of Biotin-Ahx-Ub-VS probe labelling (fragment/DMSO); higher = less target engagement (more negative = stronger competition), active = hit call of the paper (q ≤ 0.05, log2 ratio ≤ -1)
Conditions in all cases: compound concentration: 200 uM; treatment time: 3 h
OTUD6B = molecular target: T1, OTUD6B (UniProt Q8N6M0)
T1 sequence (whole entry): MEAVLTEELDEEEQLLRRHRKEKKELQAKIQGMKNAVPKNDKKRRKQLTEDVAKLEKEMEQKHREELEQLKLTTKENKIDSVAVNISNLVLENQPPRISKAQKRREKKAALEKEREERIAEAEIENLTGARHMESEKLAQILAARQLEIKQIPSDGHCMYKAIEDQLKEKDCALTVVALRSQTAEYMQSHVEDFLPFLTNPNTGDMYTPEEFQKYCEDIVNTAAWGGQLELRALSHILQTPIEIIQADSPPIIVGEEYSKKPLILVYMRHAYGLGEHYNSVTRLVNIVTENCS
In short: (§1)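 The table lists average log2 ratios of fragment over vehicle, from an unpaired t-test on global-median-normalised Spectronaut label-free quantities. Proteins with ≥2 unique peptides were used. Samples were HEK293T lysate (495 µg) treated in triplicate with fragment at 200 µM or vehicle for 3 h, then with Biotin-Ahx-Ub-VS (0.5 µM final) for 1 h, with labelled DUBs NeutrAvidin-enriched and run by diaPASEF LC-MS/MS.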

OTUD7B = molecular target: T2, OTUD7B (UniProt Q6GQQ9)
T2 sequence (whole entry): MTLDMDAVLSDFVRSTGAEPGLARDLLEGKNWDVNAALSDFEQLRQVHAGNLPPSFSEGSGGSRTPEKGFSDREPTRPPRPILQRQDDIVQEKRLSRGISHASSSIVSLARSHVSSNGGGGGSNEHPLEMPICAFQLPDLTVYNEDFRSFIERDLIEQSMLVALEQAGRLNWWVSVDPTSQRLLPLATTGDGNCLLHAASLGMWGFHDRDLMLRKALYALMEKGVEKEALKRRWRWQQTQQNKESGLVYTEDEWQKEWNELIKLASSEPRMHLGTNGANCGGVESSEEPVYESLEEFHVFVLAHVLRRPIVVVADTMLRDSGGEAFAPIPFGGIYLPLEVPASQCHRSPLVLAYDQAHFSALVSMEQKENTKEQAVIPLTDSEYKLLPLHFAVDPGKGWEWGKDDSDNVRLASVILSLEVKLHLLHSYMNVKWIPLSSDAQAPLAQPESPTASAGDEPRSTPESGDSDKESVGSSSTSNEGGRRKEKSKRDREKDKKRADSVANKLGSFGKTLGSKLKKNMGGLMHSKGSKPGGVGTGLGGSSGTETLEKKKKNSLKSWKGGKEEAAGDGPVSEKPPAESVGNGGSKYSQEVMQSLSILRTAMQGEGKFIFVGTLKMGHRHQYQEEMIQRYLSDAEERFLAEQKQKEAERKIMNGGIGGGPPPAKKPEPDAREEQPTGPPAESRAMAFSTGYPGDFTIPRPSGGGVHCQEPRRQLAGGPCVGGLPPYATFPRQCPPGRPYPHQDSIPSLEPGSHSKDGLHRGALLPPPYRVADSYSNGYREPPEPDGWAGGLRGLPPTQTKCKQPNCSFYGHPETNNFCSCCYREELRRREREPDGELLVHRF
In short: as §1

PRPF8 = PRPF8 (UniProt Q6P2Q9)
In short: as §1

PSMD7 = molecular target: T3, PSMD7 (UniProt P51665)
T3 sequence (whole entry): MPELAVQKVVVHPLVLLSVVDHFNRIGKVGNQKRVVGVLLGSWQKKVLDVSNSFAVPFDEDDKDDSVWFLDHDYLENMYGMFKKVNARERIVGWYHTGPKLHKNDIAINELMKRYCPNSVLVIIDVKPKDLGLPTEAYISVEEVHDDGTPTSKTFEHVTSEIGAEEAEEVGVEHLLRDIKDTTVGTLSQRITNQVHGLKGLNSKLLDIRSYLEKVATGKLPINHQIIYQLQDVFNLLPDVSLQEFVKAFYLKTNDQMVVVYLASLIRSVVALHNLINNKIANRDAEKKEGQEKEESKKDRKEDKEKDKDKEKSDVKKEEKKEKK
In short: as §1

UCHL1 = UCHL1 (UniProt P09936)
In short: as §1

UCHL3 = molecular target: T4, UCHL3 (UniProt P15374)
T4 sequence (whole entry): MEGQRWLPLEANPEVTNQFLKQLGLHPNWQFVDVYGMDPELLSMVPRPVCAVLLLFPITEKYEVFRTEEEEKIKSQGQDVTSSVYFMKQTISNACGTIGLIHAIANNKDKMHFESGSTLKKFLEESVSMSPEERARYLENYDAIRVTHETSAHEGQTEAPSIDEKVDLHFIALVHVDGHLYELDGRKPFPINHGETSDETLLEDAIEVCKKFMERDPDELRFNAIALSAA
In short: as §1

UCHL5 = molecular target: T5, UCHL5 (UniProt Q9Y5K5)
T5 sequence (whole entry): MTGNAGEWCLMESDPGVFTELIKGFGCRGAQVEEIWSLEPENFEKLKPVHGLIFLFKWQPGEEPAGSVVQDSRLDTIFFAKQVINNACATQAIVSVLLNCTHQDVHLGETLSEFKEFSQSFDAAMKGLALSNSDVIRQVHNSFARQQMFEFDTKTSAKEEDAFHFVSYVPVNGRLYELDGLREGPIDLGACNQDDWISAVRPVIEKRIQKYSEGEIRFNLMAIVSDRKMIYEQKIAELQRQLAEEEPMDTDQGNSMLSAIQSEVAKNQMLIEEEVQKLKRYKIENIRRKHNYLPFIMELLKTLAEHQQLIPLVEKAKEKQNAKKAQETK
In short: as §1

USP10 = USP10 (UniProt Q14694)
In short: as §1

USP15 = molecular target: T6, USP15 (UniProt Q9Y4E8)
T6 sequence (whole entry): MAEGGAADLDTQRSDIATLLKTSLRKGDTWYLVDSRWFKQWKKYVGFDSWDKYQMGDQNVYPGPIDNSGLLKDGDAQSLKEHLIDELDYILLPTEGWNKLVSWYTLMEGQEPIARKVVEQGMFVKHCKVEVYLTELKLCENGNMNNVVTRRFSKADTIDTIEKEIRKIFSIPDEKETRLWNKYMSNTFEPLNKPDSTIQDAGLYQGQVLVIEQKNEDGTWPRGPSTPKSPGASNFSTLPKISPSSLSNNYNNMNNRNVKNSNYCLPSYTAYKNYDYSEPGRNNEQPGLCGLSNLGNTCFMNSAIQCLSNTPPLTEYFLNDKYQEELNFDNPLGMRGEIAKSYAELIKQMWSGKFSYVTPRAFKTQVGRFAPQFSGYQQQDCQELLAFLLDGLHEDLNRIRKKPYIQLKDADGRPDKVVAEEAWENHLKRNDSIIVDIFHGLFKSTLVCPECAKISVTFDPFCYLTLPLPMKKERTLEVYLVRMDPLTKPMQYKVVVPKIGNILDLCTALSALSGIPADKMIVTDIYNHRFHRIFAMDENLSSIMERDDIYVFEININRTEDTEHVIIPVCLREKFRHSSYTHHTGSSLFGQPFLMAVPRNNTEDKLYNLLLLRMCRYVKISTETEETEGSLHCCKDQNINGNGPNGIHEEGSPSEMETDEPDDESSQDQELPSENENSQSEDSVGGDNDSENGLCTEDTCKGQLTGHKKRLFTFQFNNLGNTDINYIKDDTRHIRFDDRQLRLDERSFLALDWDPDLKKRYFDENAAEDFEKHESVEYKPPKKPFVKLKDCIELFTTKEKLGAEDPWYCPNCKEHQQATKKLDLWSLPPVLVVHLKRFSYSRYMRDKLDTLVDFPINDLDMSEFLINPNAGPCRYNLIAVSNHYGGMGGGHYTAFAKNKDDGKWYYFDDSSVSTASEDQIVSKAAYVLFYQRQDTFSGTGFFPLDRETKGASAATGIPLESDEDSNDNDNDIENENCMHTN
In short: as §1

USP16 = USP16 (UniProt Q9Y5T5)
In short: as §1

Measured: log2 ratio of Biotin-Ahx-Ub-VS probe labelling

Sequence of USP10 (Q14694 whole entry): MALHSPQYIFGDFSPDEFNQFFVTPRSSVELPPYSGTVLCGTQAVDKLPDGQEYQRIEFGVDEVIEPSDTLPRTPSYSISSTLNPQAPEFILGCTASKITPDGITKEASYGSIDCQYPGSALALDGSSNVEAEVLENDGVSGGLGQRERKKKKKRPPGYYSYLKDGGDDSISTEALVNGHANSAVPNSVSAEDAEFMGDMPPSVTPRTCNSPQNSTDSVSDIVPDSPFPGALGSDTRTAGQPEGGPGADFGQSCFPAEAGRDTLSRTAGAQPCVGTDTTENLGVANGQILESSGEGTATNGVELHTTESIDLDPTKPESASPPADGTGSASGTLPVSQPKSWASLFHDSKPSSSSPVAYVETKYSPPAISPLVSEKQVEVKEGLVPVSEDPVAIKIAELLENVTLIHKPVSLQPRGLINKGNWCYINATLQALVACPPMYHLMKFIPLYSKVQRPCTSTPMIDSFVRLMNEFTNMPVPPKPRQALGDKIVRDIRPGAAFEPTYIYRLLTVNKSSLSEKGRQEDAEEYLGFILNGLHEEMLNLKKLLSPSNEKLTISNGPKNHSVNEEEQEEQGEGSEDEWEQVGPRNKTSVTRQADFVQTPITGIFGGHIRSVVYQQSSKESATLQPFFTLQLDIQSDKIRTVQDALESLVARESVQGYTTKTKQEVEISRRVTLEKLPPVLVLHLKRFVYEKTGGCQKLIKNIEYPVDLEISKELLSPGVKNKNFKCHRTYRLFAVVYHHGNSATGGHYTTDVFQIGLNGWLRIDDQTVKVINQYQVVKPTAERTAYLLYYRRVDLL
Sequence of USP16 (Q9Y5T5 whole entry, looked up): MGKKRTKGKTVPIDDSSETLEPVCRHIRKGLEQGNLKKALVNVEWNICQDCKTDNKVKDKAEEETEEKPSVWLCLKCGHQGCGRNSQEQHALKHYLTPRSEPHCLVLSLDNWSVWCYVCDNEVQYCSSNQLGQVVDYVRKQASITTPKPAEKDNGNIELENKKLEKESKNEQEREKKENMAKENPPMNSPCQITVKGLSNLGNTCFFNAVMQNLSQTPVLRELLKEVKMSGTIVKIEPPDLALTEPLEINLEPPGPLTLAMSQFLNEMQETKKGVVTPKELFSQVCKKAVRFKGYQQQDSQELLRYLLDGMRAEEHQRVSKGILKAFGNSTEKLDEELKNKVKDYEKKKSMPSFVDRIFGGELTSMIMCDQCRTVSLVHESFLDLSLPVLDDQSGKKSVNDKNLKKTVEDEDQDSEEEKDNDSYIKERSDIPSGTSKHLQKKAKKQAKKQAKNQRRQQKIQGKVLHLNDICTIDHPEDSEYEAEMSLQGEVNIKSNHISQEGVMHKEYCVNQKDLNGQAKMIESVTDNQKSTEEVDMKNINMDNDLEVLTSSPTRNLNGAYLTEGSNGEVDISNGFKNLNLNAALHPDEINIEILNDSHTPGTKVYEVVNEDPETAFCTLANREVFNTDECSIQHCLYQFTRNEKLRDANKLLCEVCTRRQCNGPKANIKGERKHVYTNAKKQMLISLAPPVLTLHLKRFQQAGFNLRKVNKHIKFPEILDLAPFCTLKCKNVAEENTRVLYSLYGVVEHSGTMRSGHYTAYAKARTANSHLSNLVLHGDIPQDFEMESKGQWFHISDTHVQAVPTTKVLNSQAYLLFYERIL
Sequence of UCHL1 (P09936 whole entry, looked up): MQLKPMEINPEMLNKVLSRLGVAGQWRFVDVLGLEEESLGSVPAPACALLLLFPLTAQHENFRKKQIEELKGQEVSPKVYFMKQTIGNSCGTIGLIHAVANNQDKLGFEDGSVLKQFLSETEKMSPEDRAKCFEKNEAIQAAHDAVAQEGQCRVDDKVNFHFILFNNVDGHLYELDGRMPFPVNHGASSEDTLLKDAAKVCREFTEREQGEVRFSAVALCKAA

Cc1ccc(CN(CCO)C(=O)CCl)cc1
active: OTUD7B -1.14 | UCHL1 -1.56
inactive: OTUD6B -0.389 | PRPF8 0.0652 | PSMD7 -0.47 | UCHL3 0.0861 | UCHL5 -0.52 | USP10 -0.0725 | USP15 -0.384 | USP16 0.361
